Cycloheximide cs = counter-screen hit for Shiga toxin inhibitors, cycloheximide. AID 2314. cell reporter, cycloheximide protein synthesis inhibition counterscreen. 12% of 300,000 active. max response, %; in the data active means max response mostly above about 13%, no sharp cut-off; inactive means mostly below about 14%; further: read at 38.3 µM for the half of the compounds with a filed dose; 0% is about no effect
Shiga inhibitor = inhibitors of Shiga toxin in Vero cells; Vero cells, Shiga toxin protein synthesis inhibition reporter; inhibition, % at 38.7 µM; 9.2% of 290,000 active; AID 2315; in the data active means inhibition mostly above about 28%, no sharp cut-off; inactive means mostly below about 43%; further: 0% is about no effect
FMDV antiviral = foot and mouth disease virus antiviral activity. FMDV antiviral cell-based qHTS. Potency, µM (titrated, usually from 57.9 µM), for the others: at the top dose activity change, negative = inhibition, hits mostly inhibitors. 1.2% of 410,000 active. AID 1159524; calls by dose curve; tested in HEK293T cells; further: read-out not given here; potency means the concentration at half of the fitted maximal effect; on the % scale 0 is the no-effect control and ±100 the full control effect; nearly all actives have a fitted effect of over 45% in size
Sm TGR block = S. mansoni TGR enzyme inhibition; purified TGR, DTNB reduction, TNB absorbance 405 nm; Potency, µM (series often up to 114 µM), without a hit: at the highest dose activity change, negative = inhibition, usual class: inhibitors; 3% of 360,000 active; AID 485364; active means well fitted inhibition curve with a large enough effect; inconclusive means small, poorly fitted or top-dose-only effect; inactive means no such curve, though single readings can be large or run the other way; further: potency means the concentration at half of the fitted maximal effect; on the % scale 0 is the no-effect control and ±100 the full control effect; nearly all actives have a fitted effect of over 60% in size
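Kinetic colorimetric format: TGR-catalysed, NADPH-driven DTNB reduction monitored via TNB absorbance. Enzyme dispensed at 20 nM; compound exposure 15 min at room temperature before reaction start.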
* = called active by the depositor; ? = inconclusive; . = not tested or not shown. Shown are actives, neighbours in structure and some others; about 12% of the full set was active somewhere.

SMILES	Cycloheximide cs	Shiga inhibitor	FMDV antiviral	Sm TGR block
CCC1CN(Cc2cccn2-c2ccccn2)Cc2cc(OC)ccc2O1 (stereo not given)	.	.	26%	.
O=C(CSc1nccn1Cc1ccco1)Nc1cc(C(F)(F)F)ccc1Cl	.	.	7%	3%
Cc1cc(C)cc(-n2ccnc2SCC(=O)Nc2nnc(C)s2)c1	.	.	0%	?
Cc1cc(=O)n2nc(N3CCC(C(=O)Nc4c(C)cccc4C)CC3)sc2n1	.	.	-3%	-3%
CS(=O)(=O)N1CCc2cc(NC(=O)c3ccc(Cl)cc3Cl)ccc21	21*	44	-6%	1%
COc1ccc(NC(=O)c2cccc(N3C(=O)NC4CC3(C)Oc3ccccc34)c2)cc1 (stereo not given)	-4	-20	-21%	-8%
C#CC(C)(C)NC(=O)c1ccc(-c2ccccc2F)cc1	30*	64*	23%	-10%
CCOC(=O)c1ccc(NC(=O)c2noc3c2CCCC3)cc1	.	.	10%	5%
COc1cccc(N2C(=O)CC(NNC(=O)c3cccs3)C2=O)c1 (stereo not given)	19*	43*	9%	-1%
Oc1cnn(-c2ccccc2)c1	16*	17	5%	-6%
Cc1ccc(O)c(NC(=O)c2ccc(Br)c(S(=O)(=O)N3CCCCC3)c2)c1	.	.	0%	-10%
O=C(COc1ccc(Cl)cc1Cl)NCc1ccco1	29*	126*	28%	0%
C/C(=N\NC(=O)c1c(Cl)cnn1C)c1cccnc1	39*	56*	24%	-18%
O=C(CN1C(=O)COc2ccc(S(=O)(=O)N3CCOCC3)cc21)Nc1ccc(F)c(Cl)c1	.	.	14%	1%
CC(C)C(NS(=O)(=O)c1cccc2cccnc12)C(=O)Nc1ccc(OC(F)(F)F)cc1 (stereo not given)	.	.	30%	4%
C/C(Cn1nnc([N+](=O)[O-])n1)=N\NC(=O)c1ccc(C)cc1	43*	82*	-28%	-8%
CCOC(=O)CC1CCCCN1C(=O)c1cc(COc2cccc3cnccc23)on1 (stereo not given)	9	-5	2.8µM*	1%
Cc1ccc2c(c1)-c1onc(C(=O)N(C)c3cccc(C(F)(F)F)c3)c1CO2	.	.	-12%	-23%
O=C(CSc1nc2ccccc2c(=O)n1NC(=O)Cc1ccccc1)NCc1ccccc1	14	-7	16%	23%
COc1ccc(C(C)=O)cc1CSc1nc(NCc2ccccc2)c2ccccc2n1	.	.	-27%	3%
Cc1ccc(NC(=O)NCc2ccc3c(c2)OCO3)cc1C	23*	43*	44%	-7%
Cc1ccc(OCc2ccc(-c3nc(C#N)c(NCc4cccnc4)o3)o2)cc1	.	.	?	-3%
O=C(Nc1cccnc1)c1ccc(NC(=O)c2ccco2)cc1	19*	61	-5%	-4%
COc1cc(OC)c2c(c1C(CCN1CCN(c3ccccc3)CC1)c1ccc(N(C)C)cc1)OC(=O)CC2c1ccc(N(C)C)cc1 (stereo not given)	2	3	.	.
O=C1CC(c2ccccc2)CC2=C1C(c1ccccn1)Nc1ccccc1N2 (stereo not given)	-3	-11	.	-4%
SMILES	Cycloheximide cs	Shiga inhibitor	FMDV antiviral	Sm TGR block
CCc1nn(CC(=O)N(C)Cc2ccccc2)c(=O)c2cc3sccc3n12	.	.	-19%	-1%
COc1cccc(CNC(=O)c2ccc(CSc3nc4ccncc4n3Cc3cccc(C)c3)cc2)c1	.	.	-14%	5%
Fc1ccc(COc2ccc(Br)cc2CNCc2ccncc2)cc1	1	-10	?	0%
Cc1nn(-c2ccccn2)c2nc(-c3cccs3)cc(C(=O)NCc3ccco3)c12	19*	39	0%	-25%
Cc1nc2cc(-c3cccc(Cl)c3)nn2c(N2CCN(C(=O)c3ccco3)CC2)c1C	28*	102*	.	-11%
O=C(NC1CCCCC1)c1ccc(CS(=O)(=O)Cc2ccccc2F)o1	20*	68*	17%	?
COc1ccc(C(=O)CCS(=O)(=O)c2ccc(F)cc2)cc1OC	-2	-20	.	0%
O=C(Nc1ccccc1C(=O)OCC(=O)N1CCc2ccccc2C1)c1ccco1	42*	73*	3%	-33%
CC(C)(C)c1ccc(C(=O)NNC(=O)CCc2ccccc2)cc1	.	.	8%	.
COc1ccc(C2/C=C\CN(C(=O)C3CCCCC3)C(Cc3ccccc3)C(=O)N2Cc2ccc(F)cc2)cc1 (stereo not given)	23	16	.	.
Cc1ccc(-c2ccc(SCC(=O)Nc3cc(C)on3)nn2)cc1	6	13	6%	-5%
Cc1ccc(NC(=O)C2=C(O)c3sccc3N(C)S2(=O)=O)cc1	23*	27	24%	1%
Cc1ccc(CN(C(=O)COc2ccc(C(C)(C)C)cc2)C2CCS(=O)(=O)C2)o1 (stereo not given)	.	.	-22%	-26%
O=C(Nc1ccc2c(c1)OCO2)NC1(C(F)(F)F)Oc2ccccc2O1	30	66	13%	35µM*
CC(C)c1cc(C(=O)Nc2ccc3c(c2)OCO3)no1	30*	55*	26%	3%
O=C(NC(C(=O)c1ccccc1)N1CCOCC1)c1cccs1 (stereo not given)	22*	33*	56%	-18%
O=C(NCC1CCCO1)c1cc(S(=O)(=O)N2CCCCC2)ccc1Cl (stereo not given)	.	.	-13%	2.8µM*
Cc1cc(Cl)ccc1NC(=O)CSc1nnc(-c2ccncc2)n1Cc1ccco1	11	-18	6%	45µM*
CN(CC1CCOCC1)C(=O)CC1C(=O)NCCN1Cc1cccc(Oc2ccccc2)c1 (stereo not given)	-2	-2	-10%	40µM*
Cc1ccc(CNc2ncnc3ccc(-c4c(C)noc4C)cc23)cc1	13	25	.	.
Cc1nc(Nc2ccccc2O)c2oc3ccccc3c2n1	-4	-6	-10%	-4%
Cc1cc(C)nc(-n2nc(C)c3c2NC(=O)CC3c2cc(F)ccc2F)n1 (stereo not given)	.	.	-25%	1%
O=C(N/N=C\c1ccc([N+](=O)[O-])o1)C1COc2ccccc2O1 (stereo not given)	22*	67*	-6%	?
CCCCCn1c(=N)n(CC(O)COc2cccc(C)c2)c2ccccc21 (stereo not given)	.	.	?	1%
C#CCn1cc(/C=N/NC(=O)COc2cccc3cccnc23)c2ccccc21	12*	26*	-16%	-4%
SMILES	Cycloheximide cs	Shiga inhibitor	FMDV antiviral	Sm TGR block
COc1ccc(NC2=C(NCCO)C(=O)c3ccccc3C2=O)cc1	53*	81*	0%	-3%
CS(=O)(=O)/C(C#N)=C\c1cnc(S(=O)(=O)c2ccccc2)s1	31*	36	.	?
Cc1cc(N)n2ncc(-c3ccc(Cl)cc3)c2n1	22*	49*	47%	0%
O=C(Nc1cccc(C(F)(F)F)c1)c1cnn(-c2cccc(F)c2)c1C1CCNCC1	.	.	-18%	9%
CCO[C@H]1OC(C(=O)NC2CC2)=C[C@@H](C2CCCCC2)[C@@H]1CCCO	-3	3	-19%	15%
Fc1cccc2sc(Nc3nnc(-c4ccccc4)o3)nc12	27*	46*	33%	0%
CCOC(=O)c1ccc(NC(=O)CSc2ccc(-c3cccnc3)nn2)cc1	16*	54	?	3%
COc1cc(/C=C2/C(=O)N(c3ccc(C(=O)O)cc3)N=C2C)cc(OC)c1O	-2	4	8%	10µM*
